Compound activity: PubChem BioAssay, National Center for Advancing Translational Sciences (NCATS)
TDP1 inh: blocks human tyrosyl-DNA phosphodiesterase 1; Q9NUW8; recombinant TDP1, AlphaScreen DNA substrate cleavage; Potency, µM (titrated, usually from 130 µM), most hits filed as inhibitors; 0.28% of 350,000 active; note: nearly all actives have a fitted effect of over 40% in size
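Tdp1 1 nM final; 15 min RT w/ cpd; substrate 15 nM, 5 min; beads 10 ug/ml, 10 min; AlphaScreen read. Neg ctrl: no enzyme.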
DT40 TDP1 no CPT: qHTS for Inhibitors of human tyrosyl-DNA phosphodiesterase 1 (TDP1): qHTS in cells in absence of CPT; DT40 Tdp1-/- hTDP1 cells, no CPT, ATP luminescence, 48 h; 15% of 420,000 active; Potency, µM (series often up to 46.2 µM), hits mostly inhibitors; note: nearly all actives have a fitted effect of over 55% in size
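Growth of hTDP1-complemented DT40 Tdp1-knockout cells is measured by ATP luminescence after at least 48 hr compound exposure at 37 °C, with DMSO substituting for the 20 nM CPT used in the parallel screen.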
Six1-Eya2 blk: inhibitors of human Six1/Eya2 interaction | activity change, % (no concentration beside the values) | AlphaScreen GST-Six1/His-Eya2 binding, biochemical; hits give low values | 0.56% of 360,000 active | Q15475+O00167 | AID 651725; in the data active = activity change below about -65%; inconclusive = mostly about -30% to -63%
Target sequence (O00167 whole entry, looked up): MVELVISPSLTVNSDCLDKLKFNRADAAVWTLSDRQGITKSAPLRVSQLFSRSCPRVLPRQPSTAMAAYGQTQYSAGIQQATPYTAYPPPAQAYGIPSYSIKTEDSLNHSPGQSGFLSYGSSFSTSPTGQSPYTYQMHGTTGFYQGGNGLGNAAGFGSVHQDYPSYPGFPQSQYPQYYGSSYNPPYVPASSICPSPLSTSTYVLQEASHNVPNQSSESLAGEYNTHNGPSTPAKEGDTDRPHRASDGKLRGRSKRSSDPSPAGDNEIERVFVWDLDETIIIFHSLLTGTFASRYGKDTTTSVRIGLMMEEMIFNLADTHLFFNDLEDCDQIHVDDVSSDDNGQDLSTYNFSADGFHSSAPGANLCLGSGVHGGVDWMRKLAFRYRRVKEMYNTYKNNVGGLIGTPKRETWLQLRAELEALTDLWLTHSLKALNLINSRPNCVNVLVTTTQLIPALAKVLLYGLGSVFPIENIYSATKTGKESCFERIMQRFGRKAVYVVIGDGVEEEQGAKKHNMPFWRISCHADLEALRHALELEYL
Target sequence (Q15475 whole entry, looked up): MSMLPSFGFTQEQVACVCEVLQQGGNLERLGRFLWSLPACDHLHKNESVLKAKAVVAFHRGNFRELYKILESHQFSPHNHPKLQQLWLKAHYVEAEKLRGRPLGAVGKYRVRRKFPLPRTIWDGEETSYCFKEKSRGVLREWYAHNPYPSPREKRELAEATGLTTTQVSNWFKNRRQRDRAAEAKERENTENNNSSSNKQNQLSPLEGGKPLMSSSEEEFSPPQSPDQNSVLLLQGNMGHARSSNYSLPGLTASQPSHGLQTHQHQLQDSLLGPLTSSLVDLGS
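AlphaScreen luminescence read after one hour at 37 °C in darkness. Pin-transferred compounds met GST-Six1 and His-Eya2 protein (5X stock 250 nM/500 nM) plus glutathione donor and Ni-chelate acceptor beads (5X, 50 ug/mL).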
IL1B secr inh: inflammasome signaling inhibition, IL-1 beta readout. THP-1 LPS/ATP IL-1B secretion, AlphaLISA, 16 h; hits give low values. activity change, % at 57.5 µM. 4.7% of 360,000 active; in the data active = activity change below about -50%; inconclusive = mostly about -30% to -49%
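THP-1 cells pretreated 1 hr with compounds (up to 57.5 uM final), then stimulated with LPS (250 ng/mL final) plus ATP (1.25 mM final); secreted IL-1B measured by AlphaLISA after 16 hr, decreased signal indicating inhibition.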
CtBP-E1A inh: CtBP/E1A binding inhibition. 0.49% of 340,000 active. activity change, % (no concentration beside the values). AlphaScreen GST-E1A/His-CtBP binding, 1536-well; hits give low values. AID 651724; in the data active = activity change below about -65%; inconclusive = mostly about -30% to -63%
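Protein mix (5X: 125 nM each GST-E1A, His-CtBP) was incubated with pinned compound 2 h at 37 deg C in dark, in 50 mM Tris pH 8.0 buffer with 300 mM NaCl. Glutathione donor and nickel acceptor beads followed; AlphaScreen signal read after 1 h.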
TDP1 cell CPT: DT40-hTDP1 cell growth loss with CPT; chicken DT40 Tdp1-/-;hTDP1 cells + 20 nM CPT, ATP luminescence, 48 h; Potency, µM (doses to about 46.2 µM), most hits filed as inhibitors; 12% of 420,000 active; AID 686979; note: nearly all actives have a fitted effect of over 55% in size
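Cell growth measured by CellTiter-Glo luminescence after a minimum 48 h, 37 C compound exposure with 20 nM CPT in Tdp1-knockout DT40 cells stably expressing hTDP1, seeded 400/well; qHTS titration format.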
Each line names hits and unclear results; the compound was inactive in the other large screens. Most compounds without a hit are left out; they make up all but 18% or so of the library. Unless noted, calls come from the whole dose curve; as a rule, active = well fitted curve in the direction sought with a large enough effect; inconclusive = small, poorly fitted or top-dose-only effect, or another doubt; inactive = no such curve, though single readings can be large; an effect the other way counts as inactive or inconclusive.

N/C(=N\c1nc2ccccc2o1)NC(=O)c1ccccc1F	DT40 TDP1 no CPT inconclusive
C/C(=N\Nc1ccc2nncn2n1)c1ccco1	none
CCC(C)N1C(=O)N(c2cccc(Cl)c2)C(C)(O)CC1(C)C (centres undefined)	TDP1 cell CPT inconclusive (no result: TDP1 inh, CtBP-E1A inh)
Cc1ccccc1CS(=O)(=O)Cc1ccc(C(=O)NCCc2ccc(Cl)cc2)o1	DT40 TDP1 no CPT inconclusive, TDP1 cell CPT 21µM (no result: Six1-Eya2 blk, IL1B secr inh, CtBP-E1A inh)
C=CC(=O)N=c1sc2ccccc2n1-c1ccccc1	DT40 TDP1 no CPT 2.6µM, IL1B secr inh -104, TDP1 cell CPT 2.6µM
O=C(Nc1ccc(N2CCC(c3ccccc3)C2)c(C(=O)O)c1)c1ccc(Cl)cc1 (centres undefined)	DT40 TDP1 no CPT inconclusive, TDP1 cell CPT inconclusive (no result: Six1-Eya2 blk, IL1B secr inh, CtBP-E1A inh)
COc1cccc(-n2nnc(-c3nc(-c4ccccc4F)no3)c2C)c1	DT40 TDP1 no CPT inconclusive, TDP1 cell CPT inconclusive (no result: Six1-Eya2 blk, IL1B secr inh, CtBP-E1A inh)
O=C(NCc1cccnc1)c1cc2nc(-c3cccs3)cc(C(F)(F)Cl)n2n1	DT40 TDP1 no CPT inconclusive, IL1B secr inh -67, TDP1 cell CPT inconclusive
Clc1cccc(-n2ncc3c(NC4CCCCCC4)ncnc32)c1	DT40 TDP1 no CPT inconclusive, TDP1 cell CPT 21µM (no result: Six1-Eya2 blk, IL1B secr inh, CtBP-E1A inh)
COc1ccccc1-c1nn2c(-c3cc(C)[nH]n3)nnc2s1	DT40 TDP1 no CPT 7.9µM, TDP1 cell CPT 8.9µM (no result: Six1-Eya2 blk, IL1B secr inh, CtBP-E1A inh)
O=C(Nc1ccc(C(=O)N2CCN(c3ccc(F)cc3)CC2)cc1)c1nsc2ccccc12	DT40 TDP1 no CPT inconclusive, TDP1 cell CPT inconclusive (no result: Six1-Eya2 blk, IL1B secr inh, CtBP-E1A inh)
Cc1cc(Cl)ccc1C(=O)C1CCCN(C(=O)c2cccnc2C)C1 (centres undefined)	none
Cc1ccc(CS(=O)(=O)c2ncc(Cl)c(C(=O)Nc3nc4ccc(F)cc4s3)n2)cc1	DT40 TDP1 no CPT 2.6µM, TDP1 cell CPT 5.2µM (no result: Six1-Eya2 blk, IL1B secr inh, CtBP-E1A inh)
COc1cc(O)c2c(=O)c(O)c(-c3ccc(O)c(O)c3)oc2c1	none (no result: Six1-Eya2 blk, IL1B secr inh, CtBP-E1A inh)
Cc1ccc2c(C)c(C(=O)N3CCN(Cc4ccccn4)CC3)oc2c1C	TDP1 cell CPT inconclusive
COC(=O)[C@@]12C[C@@H](CC(=O)N3CCOCC3)C(=O)N(Cc3ccco3)C1=CCC(C)(C)C2	none (no result: TDP1 inh)
CCCCN1C(=O)C(CC(=O)NC(c2ccccc2)c2ccccc2)CC(C(=O)N(CC)CC)=C1C (centres undefined)	DT40 TDP1 no CPT 20.6µM, IL1B secr inh inconclusive, TDP1 cell CPT 18.4µM (no result: TDP1 inh)
CN(C)c1ccc(CNC(=O)c2ccc(NC(=O)c3nsc4ccccc34)cc2)cc1	DT40 TDP1 no CPT inconclusive (no result: Six1-Eya2 blk, IL1B secr inh, CtBP-E1A inh)
COc1cc(C2Nc3ccccc3C(=O)N2NS(C)(=O)=O)c([N+](=O)[O-])cc1OC (centres undefined)	none (no result: TDP1 inh)
CCn1c(CNc2ccc(Cl)cc2)nnc1SCCN1CCCCC1	DT40 TDP1 no CPT 18µM, TDP1 cell CPT 21µM
Cc1cc(C)c(C2=CC(=O)C[C@H](c3ccc4c(c3)OCO4)C2)c(C)c1	DT40 TDP1 no CPT inconclusive, TDP1 cell CPT 18.4µM
CCc1nc(SCc2ccc(OC)cc2)n[nH]1	none (no result: TDP1 inh, CtBP-E1A inh)
CCC(C)[C@H](NC(=O)NCc1ccc(Cl)cc1)C(=O)OC (some centres undefined)	none
C[C@@H]1NC(=O)N[C@@H]1CCCCCC(=O)O	IL1B secr inh -102 (no result: TDP1 inh)
Cc1nn(Cc2cccc(C(=O)NC34CC5CC(CC(C5)C3)C4)c2)c(C)c1Br	DT40 TDP1 no CPT inconclusive, TDP1 cell CPT inconclusive
O=C(NCc1ccc(F)cc1)c1cc(C2CCCCN2C(=O)c2ccc(Cl)cc2)on1 (centres undefined)	DT40 TDP1 no CPT 14.6µM, TDP1 cell CPT inconclusive (no result: TDP1 inh)
Cc1c(CNC2CCCCCC2)c(C(=O)O)c(C)n1Cc1ccc(F)cc1	none (no result: Six1-Eya2 blk, IL1B secr inh, CtBP-E1A inh)
COC(=O)c1ccc(Cn2nnc3c(=O)[nH]c(C4CCN(S(=O)(=O)c5cc(C)ccc5C)CC4)nc32)cc1	DT40 TDP1 no CPT inconclusive, TDP1 cell CPT 23µM
CCN(CC(=O)Nc1c(F)cccc1F)C(=O)CCCN1C(=O)c2ccccc2C1=O	DT40 TDP1 no CPT inconclusive (no result: TDP1 inh)
CC1=NN(C(=O)COc2ccc(C)c(C)c2)C(O)(c2ccc(Cl)cc2)C1 (centres undefined)	DT40 TDP1 no CPT 15µM, TDP1 cell CPT 13µM
CC(=O)Nc1cccc(/C(C)=N/Nc2nc3ccccc3s2)c1	DT40 TDP1 no CPT inconclusive, TDP1 cell CPT inconclusive
CN(C(=O)CN1C(=O)NC2(CCc3ccccc32)C1=O)C1CCS(=O)(=O)C1 (centres undefined)	none (no result: TDP1 inh)
O=C(Nc1cccc(F)c1)C1CCCCC1	none (no result: TDP1 inh)
CCc1nnc(NC(=O)CCS(=O)(=O)Cc2ccccc2)s1	DT40 TDP1 no CPT inconclusive, TDP1 cell CPT 15µM
Cc1ccc(CS(=O)Cc2ccc(C(=O)N3CCN(c4cccc(C)c4C)CC3)o2)cc1 (centres undefined)	DT40 TDP1 no CPT 21µM, TDP1 cell CPT inconclusive (no result: TDP1 inh)
CCN(CC(=O)NCc1ccc(Cl)cc1)Cc1cc(=O)n2ccsc2n1	none
CCn1c2ccccc2c2cc(CN3CCN(C(=O)c4ccco4)CC3)ccc21	DT40 TDP1 no CPT 23.1µM, TDP1 cell CPT inconclusive
Cc1onc(-c2ccccc2)c1C(=O)NNC(=S)NC(=O)c1ccc2c(c1)OCO2	DT40 TDP1 no CPT 1.6µM
COCCNC(=O)c1ccc2c(=O)n(Cc3ccco3)c(SCC(=O)NC3CCCCC3)nc2c1	none
O=C(CN1C(=O)C(c2ccccc2)Oc2cccnc21)NCc1ccccc1F (centres undefined)	DT40 TDP1 no CPT inconclusive, TDP1 cell CPT 20.6µM
C=C1CC2C3CCC4=CC(=O)C=C[C@]4(C)[C@@]3(F)[C@@H](O)C[C@]2(C)[C@@]1(O)C(=O)COC(C)=O (some centres undefined)	none (no result: TDP1 inh, Six1-Eya2 blk, IL1B secr inh, CtBP-E1A inh)
COc1ccc(-c2cc(C(=O)NCCc3ccccc3)c3c(-c4ccccc4)[nH]nc3n2)cc1	DT40 TDP1 no CPT inconclusive, TDP1 cell CPT inconclusive (no result: Six1-Eya2 blk, IL1B secr inh, CtBP-E1A inh)
CCOC(=O)c1sc(NC(=O)C(CC)Sc2nnc3c4ccccc4n(C(C)C)c3n2)nc1C (centres undefined)	DT40 TDP1 no CPT inconclusive, TDP1 cell CPT inconclusive
Cc1ccc(-n2ncc3c(NC4CCCCC4)ncnc32)cc1Cl	DT40 TDP1 no CPT 16µM, TDP1 cell CPT 21µM (no result: Six1-Eya2 blk, IL1B secr inh, CtBP-E1A inh)
O=C(Nc1nnc(-c2ccccc2)o1)C1CCCN1S(=O)(=O)c1cccs1 (centres undefined)	DT40 TDP1 no CPT inconclusive, IL1B secr inh -59
Cc1onc(-c2c(Cl)cccc2Cl)c1C(=O)c1c[nH]c(C(=O)NCCCN2CCOCC2)c1	none
